According to PubChem BioAssay (NCATS):
Results filed as inconclusive are left out. Calls of active or inactive are those of the source. The call rests on the fitted dose curve; in most records, active means well fitted inhibition curve with a large enough effect; inconclusive means small, poorly fitted or top-dose-only effect; inactive means flat fitted curve, though single readings scatter.

target: Dual specificity protein kinase CLK4 (Homo sapiens) (UniProt Q9HAZ1); assay: qHTS Assay for Inhibitors of CDC-like Kinase 4 (Kinase-Glo Assay) (AID 1770); details: recombinant Clk4, Kinase-Glo ATP depletion luminescence; series mostly up to 66.7 µM; activity, negative = inhibition: at the top concentration; further: nearly all actives have a fitted effect of over 65% in size
Sequence (Q9HAZ1 whole entry, looked up): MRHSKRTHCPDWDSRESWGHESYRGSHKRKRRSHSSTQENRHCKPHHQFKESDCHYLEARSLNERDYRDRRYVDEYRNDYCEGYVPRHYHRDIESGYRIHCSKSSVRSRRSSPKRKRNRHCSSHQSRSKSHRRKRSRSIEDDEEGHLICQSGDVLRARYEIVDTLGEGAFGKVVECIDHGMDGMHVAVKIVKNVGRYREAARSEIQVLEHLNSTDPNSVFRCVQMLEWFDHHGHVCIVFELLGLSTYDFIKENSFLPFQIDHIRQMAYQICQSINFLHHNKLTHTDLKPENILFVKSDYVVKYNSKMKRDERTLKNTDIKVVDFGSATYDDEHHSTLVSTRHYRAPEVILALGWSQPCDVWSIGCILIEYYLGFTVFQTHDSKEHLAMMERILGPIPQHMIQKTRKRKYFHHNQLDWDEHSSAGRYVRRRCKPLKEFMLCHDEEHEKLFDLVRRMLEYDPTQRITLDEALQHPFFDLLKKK
In short: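 Luminescent ATP-depletion read-out (Kinase-Glo) after 4.5 h room-temperature reaction of Clk4 (25 nM final) with RS peptide (100 uM) and ATP (1 uM), pH 7.5 Tris buffer with MgCl2 and DTT.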
On the % scale 0 is the no-effect control and ±100 the full control effect; potency means the concentration at half of the fitted maximal effect.

Compound | activity, negative = inhibition | Potency
COc1ccc(CNc2ncncc2-c2ccccc2OC)c(OC)c1 | -15.3% (inactive) | –
COCCn1c(=O)c(-c2cccs2)nc2cnc(Oc3ccccc3)nc21 | -7.15% (inactive) | –
CN(C)c1ncnc2ccc(-c3cccc(NS(C)(=O)=O)c3)cc12 | – | 11.2 µM (active)
COc1ccc(Oc2ncc3nc(-c4ccc(F)cc4)c(=O)n(C[C@H]4CCCO4)c3n2)cc1 | -7.68% (inactive) | –
CN(C)c1ncc2nc(CCc3ccccc3)c(=O)n(CCC#N)c2n1 | -4.14% (inactive) | –
CN(C)c1ncc2nc(CCc3ccccc3)c(=O)n(CCc3ccccc3)c2n1 | -1.23% (inactive) | –
COc1ccc(CNc2cc(-c3cccc(NS(C)(=O)=O)c3)ncn2)c(OC)c1 | -27.6% (inactive) | –
O=c1c(CCc2ccccc2)nc2cnc(Nc3ccccc3)nc2n1C[C@H]1CCCO1 | -2.85% (inactive) | –
CCNc1ncc2nc(CCc3ccccc3)c(=O)n(Cc3cccc(OC)c3)c2n1 | 0.366% (inactive) | –
COCCn1c(=O)c(-c2cc(F)cc(F)c2)nc2cnc(N3CCN(C)CC3)nc21 | -2.27% (inactive) | –
COc1ccccc1CNc1cc(-c2ccccc2CN(C)C)ncn1 | -2.63% (inactive) | –
CN(Cc1ccco1)c1nc(-c2ccccc2C(F)(F)F)nc2ccccc12 | – | 20 µM (active)
O=c1c(CCc2ccccc2)nc2cnc(N3CCOCC3)nc2n1-c1ccccc1 | -2.83% (inactive) | –
O=c1c(CCc2ccccc2)nc2cnc(N3CCNCC3)nc2n1Cc1cccs1 | -0.8% (inactive) | –
N#CCCn1c(=O)c(-c2cccc(C#N)c2)nc2cnc(Oc3cccc(Cl)c3)nc21 | -7.71% (inactive) | –
Cn1cc(-c2nc3cnc(N4CCNCC4)nc3n(C3CC3)c2=O)c2ccccc21 | -7.49% (inactive) | –
COc1ccccc1-c1ccc2ncnc(N3CCNCC3)c2c1 | – | 4.47 µM (active)
COCCn1c(=O)c(-c2ccccc2)nc2cnc(Oc3cccc(Cl)c3)nc21 | -7.48% (inactive) | –
COc1ccccc1-c1nccc(NCc2cccs2)n1 | -2.03% (inactive) | –
Clc1ccccc1-c1nc(-n2ccnc2)c2ccccc2n1 | – | 1.26 µM (active)
COc1ccc(-n2c(=O)c(CCc3ccccc3)nc3cnc(OC)nc32)cc1 | 1.6% (inactive) | –
COc1ccc(Oc2ncc3nc(-c4cccc(C#N)c4)c(=O)n(Cc4cccc(OC)c4)c3n2)cc1 | -0.628% (inactive) | –
N#Cc1cccc(-c2nc(NCCN3CCOCC3)c3ccccc3n2)c1 | – | 11.2 µM (active)
